Measured values from PubChem BioAssay (Tox21).
A number with no mark means an inactive call. Results filed as inconclusive are left out. Entries that show only a call come without a potency. Activity calls are given as the source filed them. Unless noted, calls come from the whole dose curve; as a rule, active = well fitted curve in the direction sought with a large enough effect in the repeat runs; inconclusive = weak or mixed curves; inactive = no such curve, though single readings can be large; an effect the other way counts as inactive or inconclusive.

Tests used:
[1] = qHTS assay to test for compound auto fluorescence at 535 nm (green) in HEK293 cells (AID 720680)
[2] = qHTS assay to test for compound auto fluorescence at 460 nm (blue) in HEK293 cell free culture (AID 720681)
In short: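 Blue fluorescence (Ex 405/Em 460 nm, triamterene-equivalent) was read immediately after pin transfer of compound or DMSO into medium (DMEM, 10% FBS) without cells.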

[3] = qHTS assay to test for compound auto fluorescence at 535 nm (green) in HEK293 cell free culture (AID 720682)
In short: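 Cell-free medium (DMEM, 10% FBS) receives compound or DMSO by pintool. Plate read directly at Ex 485/Em 535 nm. Signal converted to fluorescein equivalency.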

[4] = qHTS assay to test for compound auto fluorescence at 590 nm (red) in HEK293 cell free culture (AID 720683)
In short: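 Red-channel autofluorescence of compounds in culture medium (DMEM, 10% FBS), no cells, measured at 540/590 nm. Rose Bengal sodium is the reference fluorophore for equivalence.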

[5] = qHTS assay to test for compound auto fluorescence at 590 nm (red) in HepG2 cell free culture (AID 720684)
In short: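 No cells present: MEM + 10% FBS only. Compound pinned in, red label read (540/590 nm). Activity = fluorescence equivalent to Rose Bengal sodium.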

[6] = qHTS assay to test for compound auto fluorescence at 460 nm (blue) in HepG2 cell free culture (AID 720685)
In short: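 Cell-free plates of MEM plus 10% FBS received 23 nL compound or DMSO vehicle; blue-channel (405/460 nm) intensity scored against triamterene as reference fluorophore.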

[7] = qHTS assay to test for compound auto fluorescence at 535 nm (green) in HepG2 cell free culture (AID 720686)
[8] = qHTS assay to test for compound auto fluorescence at 460 nm (blue) in HepG2 cells (AID 720687)
In short: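 Blue-channel autofluorescence (Ex/Em 405/460 nm, triamterene-equivalent) was measured after 1 hr compound exposure at 37 C, 5% CO2. Cells were HepG2, plated overnight at 37 C in MEM plus 10% FBS.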

[9] = molecular target: Glucocorticoid receptor (Homo sapiens) (UniProt P04150); assay: qHTS assay to identify small molecule agonists of the glucocorticoid receptor (GR) signaling pathway (AID 720691; active = well fitted activation curve with a large enough effect in the signal ratio in the repeat runs, not every such curve was filed as active; the % refers to the signal ratio)
Chain of Glucocorticoid receptor (Homo sapiens) (P04150 whole entry, looked up): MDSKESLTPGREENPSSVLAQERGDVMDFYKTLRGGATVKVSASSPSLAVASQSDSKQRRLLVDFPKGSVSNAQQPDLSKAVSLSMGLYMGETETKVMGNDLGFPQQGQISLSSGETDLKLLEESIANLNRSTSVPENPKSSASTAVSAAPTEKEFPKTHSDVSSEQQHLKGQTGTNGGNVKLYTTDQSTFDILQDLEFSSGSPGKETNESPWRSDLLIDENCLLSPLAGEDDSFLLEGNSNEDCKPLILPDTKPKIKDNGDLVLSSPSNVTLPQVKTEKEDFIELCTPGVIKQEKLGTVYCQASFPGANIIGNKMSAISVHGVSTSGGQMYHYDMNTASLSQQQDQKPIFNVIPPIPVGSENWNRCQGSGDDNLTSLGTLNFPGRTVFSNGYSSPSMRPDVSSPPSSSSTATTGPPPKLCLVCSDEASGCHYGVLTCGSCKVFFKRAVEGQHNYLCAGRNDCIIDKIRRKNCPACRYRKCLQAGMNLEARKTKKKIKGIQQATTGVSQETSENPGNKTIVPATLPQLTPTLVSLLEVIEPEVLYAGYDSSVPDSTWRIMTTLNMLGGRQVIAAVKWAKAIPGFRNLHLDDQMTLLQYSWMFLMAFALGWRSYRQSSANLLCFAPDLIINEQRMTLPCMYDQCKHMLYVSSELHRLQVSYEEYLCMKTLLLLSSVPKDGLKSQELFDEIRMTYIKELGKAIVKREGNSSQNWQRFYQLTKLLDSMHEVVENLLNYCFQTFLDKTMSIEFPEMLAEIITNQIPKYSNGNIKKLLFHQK
In short: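 Cells: GR-bla HeLa, endogenous GR with stably integrated GRE-beta-lactamase reporter. Treatment 18 h, 37 C, compounds delivered in DMSO. Detection via LiveBLAzer B/G FRET substrate, 2 h RT, fluorescence intensity.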

[10] = molecular target: Glucocorticoid receptor (Homo sapiens) (UniProt P04150); assay: qHTS assay to identify small molecule antagonists of the glucocorticoid receptor (GR) signaling pathway (AID 720692; active = well fitted inhibition curve with a large enough effect in the signal ratio in the repeat runs, not every such curve was filed as active; the % refers to the signal ratio; note: potency is the fitted concentration of half-maximal effect)
In short: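 Quantitative HTS in antagonist format: HeLa cells expressing endogenous GR and a stably integrated GRE-bla reporter, stimulated with 5 nM dexamethasone (final) alongside test compounds for 18 h.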

[11] = qHTS assay to identify small molecule antagonists of the glucocorticoid receptor (GR) signaling pathway - cell viability counter screen (AID 720693); note: nearly all actives have a fitted effect of over 55% in size
[12] = qHTS assay for identifying genotoxic compounds that show differential cytotoxicity against isogenic chicken DT40 cell lines with known DNA damage response pathways - wild type cell line (AID 743012); note: nearly all actives have a fitted effect of over 60% in size; note: potency is the fitted concentration of half-maximal effect
In short: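 Luminescent ATP viability signal (CellTiter-Glo, 30 min RT) recorded after wild type DT40 cells were incubated with compounds for 40 h at 37 C/5% CO2.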

[13] = qHTS assay for identifying genotoxic compounds that show differential cytotoxicity against isogenic chicken DT40 cell lines with known DNA damage response pathways - Rev3 mutant cell line (AID 743014); note: nearly all actives have a fitted effect of over 55% in size; note: potency is the fitted concentration of half-maximal effect
[14] = qHTS assay for identifying genotoxic compounds that show differential cytotoxicity against isogenic chicken DT40 cell lines with known DNA damage response pathways - Rad54/Ku70 mutant cell line (AID 743015); note: nearly all actives have a fitted effect of over 60% in size; note: potency is the fitted concentration of half-maximal effect
[15] = qHTS assay to identify small molecule antagonists of the androgen receptor (AR) signaling pathway - cell viability counter screen (AID 743033; note: nearly all actives have a fitted effect of over 45% in size)
[16] = qHTS assay to identify small molecule antagonists of the androgen receptor (AR) signaling pathway using the MDA cell line - cell viability counter screen (AID 743041; note: nearly all actives have a fitted effect of over 45% in size; note: potency is the fitted concentration of half-maximal effect)
In short: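 Using the breast carcinoma line MDA-kb2 AR-luc, test chemicals were co-incubated with R1881 for 16 h; CellTiter-Fluor reagent, added at 15.5 h, provided a fluorescence measure of live cells.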

[17] = molecular target: Androgen receptor (Homo sapiens) (UniProt P10275); assay: qHTS assay to identify small molecule antagonists of the androgen receptor (AR) signaling pathway (AID 743035; active = well fitted inhibition curve with a large enough effect in the signal ratio in the repeat runs, not every such curve was filed as active; the % refers to the signal ratio)
Chain of Androgen receptor (Homo sapiens) (P10275 whole entry, looked up): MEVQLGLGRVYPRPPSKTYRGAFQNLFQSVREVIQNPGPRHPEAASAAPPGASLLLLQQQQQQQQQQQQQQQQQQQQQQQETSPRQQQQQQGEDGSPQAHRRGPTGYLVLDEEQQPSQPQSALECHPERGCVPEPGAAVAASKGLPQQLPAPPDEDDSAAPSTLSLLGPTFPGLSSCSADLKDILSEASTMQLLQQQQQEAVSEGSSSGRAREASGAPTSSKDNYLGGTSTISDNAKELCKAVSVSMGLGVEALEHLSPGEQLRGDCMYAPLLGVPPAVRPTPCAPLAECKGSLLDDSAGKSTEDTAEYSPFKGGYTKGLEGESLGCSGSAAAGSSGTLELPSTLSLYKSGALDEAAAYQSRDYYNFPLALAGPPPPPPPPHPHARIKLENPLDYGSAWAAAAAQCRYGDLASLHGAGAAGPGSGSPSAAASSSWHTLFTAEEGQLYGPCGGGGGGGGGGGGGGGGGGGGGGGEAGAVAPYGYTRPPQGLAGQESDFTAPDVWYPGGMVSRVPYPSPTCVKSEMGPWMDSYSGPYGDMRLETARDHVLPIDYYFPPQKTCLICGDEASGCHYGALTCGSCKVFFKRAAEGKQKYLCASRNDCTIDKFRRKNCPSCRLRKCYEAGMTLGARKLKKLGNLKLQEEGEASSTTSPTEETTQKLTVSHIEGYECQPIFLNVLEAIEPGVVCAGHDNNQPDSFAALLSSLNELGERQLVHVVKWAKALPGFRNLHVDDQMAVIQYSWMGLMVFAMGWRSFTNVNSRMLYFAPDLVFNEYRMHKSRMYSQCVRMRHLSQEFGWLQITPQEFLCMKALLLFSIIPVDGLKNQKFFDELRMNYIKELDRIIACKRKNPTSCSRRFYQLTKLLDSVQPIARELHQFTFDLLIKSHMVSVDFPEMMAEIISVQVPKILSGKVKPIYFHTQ
In short: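 Quantitative HTS of the Tox21 10K library used HEK293 AR-UAS-bla cells stimulated with R1881 alongside compound for 16 h at 37C, followed by beta-lactamase FRET detection (LiveBLAzer B/G, 2 h, RT).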

[18] = molecular target: Androgen receptor (Homo sapiens) (UniProt P10275); assay: qHTS assay to identify small molecule agonists of the androgen receptor (AR) signaling pathway (AID 743036; active = well fitted activation curve with a large enough effect in the signal ratio in the repeat runs, with a control signal flat, not every such curve was filed as active; the % refers to the signal ratio)
In short: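 AR-bla HEK293 cells, 2,000/well; 4 h preincubation 37C/5% CO2; compound (DMSO) 16 h at 37C; LiveBLAzer B/G FRET substrate 2 h RT; fluorescence intensity read-out.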

[19] = molecular target: Androgen receptor (Homo sapiens) (UniProt P10275); assay: qHTS assay to identify small molecule agonists of the androgen receptor (AR) signaling pathway using the MDA cell line (AID 743040; note: nearly all actives have a fitted effect of over 20% in size)
In short: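 Stable MMTV-luciferase reporter in MDA-kb2 cells; note the promoter carries GR as well as AR response elements. 16 h compound treatment, 37C, 0% CO2; ONE-Glo luminescence endpoint.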

[20] = molecular target: Androgen receptor (Homo sapiens) (UniProt P10275); assay: qHTS assay to identify small molecule antagonists of the androgen receptor (AR) signaling pathway using the MDA cell line (AID 743042; note: nearly all actives have a fitted effect of over 55% in size)
In short: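 Antagonist mode: compounds plus R1881 agonist added to MDA-kb2 AR-luc cells, incubated 16 h at 37C. Luciferase reporter luminescence quantified, with multiplexed CellTiter-Fluor readout for cell viability.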

Compound: CN1CC(=O)N2[C@H](c3ccc4c(c3)OCO4)c3[nH]c4ccccc4c3C[C@@H]2C1=O
- outcome [1]: inactive
- Potency [2]: inactive
- outcome [3]: inactive
- outcome [4]: inactive
- outcome [5]: inactive
- Potency [6]: inactive
- outcome [7]: inactive
- Potency [8]: inactive
- Potency [9]: inactive
- Potency [10]: inactive
- Potency [11]: inactive
- Potency [12]: inactive
- Potency [13]: inactive
- Potency [14]: inactive
- Potency [15]: inactive
- Potency [16]: inactive

Compound: CC(=O)[C@H]1[C@H](C#N)C[C@H]2[C@@H]3CC=C4C[C@@H](O)CC[C@]4(C)[C@H]3CC[C@@]21C
- outcome [1]: inactive
- Potency [2]: inactive
- outcome [3]: inactive
- outcome [4]: inactive
- outcome [5]: inactive
- Potency [6]: inactive
- outcome [7]: inactive
- Potency [8]: inactive
- Potency [9]: inactive
- Potency [10]: 10.6 µM (active)
- Potency [11]: inactive
- Potency [12]: 37.1 µM (active)
- Potency [13]: 37.1 µM (active)
- Potency [15]: inactive
- Potency [16]: inactive

Compound: Cc1ccc(CO)cc1
- outcome [1]: inactive
- Potency [2]: inactive
- outcome [3]: inactive
- outcome [4]: inactive
- outcome [5]: inactive
- Potency [6]: inactive
- outcome [7]: inactive
- Potency [8]: inactive
- Potency [9]: inactive
- Potency [10]: inactive
- Potency [11]: inactive
- Potency [12]: inactive
- Potency [13]: inactive
- Potency [15]: inactive

Compound: CCC(C)(C)OC
- outcome [1]: inactive
- Potency [2]: inactive
- outcome [3]: inactive
- outcome [4]: inactive
- outcome [5]: inactive
- Potency [6]: inactive
- outcome [7]: inactive
- Potency [8]: inactive
- Potency [9]: inactive
- Potency [10]: inactive
- Potency [11]: inactive
- Potency [12]: inactive
- Potency [13]: inactive
- Potency [14]: inactive
- Potency [15]: inactive
- Potency [16]: inactive

Compound: COc1cc(N)c(Cl)cc1C(=O)NC1CCN(CCCOc2ccc(F)cc2)CC1OC (stereo unspecified)
- fluorescence, % of fluorescein [1]: 0.0057% [at 18.6 µM]
- fluorescence, % of fluorescent control [2]: -0.0155% [at 18.6 µM]
- activity change [3]: 0.0082% [at 18.6 µM]
- fluorescence, % of fluorescent control [4]: 0.142% [at 18.6 µM]
- fluorescence, % of Rose Bengal [5]: -0.186% [at 18.6 µM]
- fluorescence, % of fluorescent control [6]: -0.0728% [at 18.6 µM]
- fluorescence, % of fluorescein control [7]: -0.0661% [at 18.6 µM]
- fluorescence, % of fluorescent control [8]: 0.156% [at 18.6 µM]
- Potency [9]: inactive
- Potency [10]: inactive
- Potency [11]: inactive
- Potency [12]: 11.4 µM (active)
- Potency [14]: 12.7 µM (active)
- Potency [15]: inactive

Compound: O=C(O)CCc1nc(-c2ccccc2)c(-c2ccccc2)o1
- outcome [1]: inactive
- Potency [2]: inactive
- outcome [3]: inactive
- outcome [4]: inactive
- outcome [5]: inactive
- Potency [6]: inactive
- outcome [7]: inactive
- Potency [8]: inactive
- Potency [9]: inactive
- Potency [10]: inactive
- Potency [11]: inactive
- Potency [12]: inactive
- Potency [13]: inactive
- Potency [14]: inactive
- Potency [15]: inactive
- Potency [16]: inactive

Compound: c1ccc(C[n+]2cccc3ccccc32)cc1
- outcome [1]: inactive
- Potency [2]: inactive
- outcome [3]: inactive
- outcome [4]: inactive
- outcome [5]: inactive
- Potency [6]: inactive
- outcome [7]: inactive
- Potency [8]: inactive
- Potency [9]: inactive
- Potency [10]: inactive
- Potency [11]: inactive
- Potency [12]: 54.5 µM (active)
- Potency [13]: 27.3 µM (active)
- Potency [14]: 27.3 µM (active)
- Potency [16]: 61.1 µM (active)

Compound: CCc1ccccc1
- outcome [1]: inactive
- Potency [2]: inactive
- outcome [3]: inactive
- outcome [4]: inactive
- outcome [5]: inactive
- Potency [6]: inactive
- outcome [7]: inactive
- Potency [8]: inactive
- Potency [9]: inactive
- Potency [10]: inactive
- Potency [11]: inactive
- Potency [12]: inactive
- Potency [13]: inactive
- Potency [14]: inactive
- Potency [15]: inactive
- Potency [16]: inactive

Compound: CN1CCCC(n2nc(Cc3ccc(Cl)cc3)c3ccccc3c2=O)CC1 (stereo unspecified)
- outcome [1]: inactive
- Potency [2]: inactive
- outcome [3]: inactive
- outcome [4]: inactive
- outcome [5]: inactive
- Potency [6]: inactive
- outcome [7]: inactive
- Potency [8]: inactive
- Potency [9]: inactive
- Potency [10]: inactive
- Potency [11]: inactive
- Potency [12]: 11.9 µM (active)
- Potency [13]: 21.1 µM (active)
- Potency [15]: inactive

Compound: CCC(=O)OC
- outcome [1]: inactive
- Potency [2]: inactive
- outcome [3]: inactive
- outcome [4]: inactive
- outcome [5]: inactive
- Potency [6]: inactive
- outcome [7]: inactive
- Potency [8]: inactive
- Potency [9]: inactive
- Potency [10]: inactive
- Potency [11]: inactive
- Potency [12]: inactive
- Potency [13]: inactive
- Potency [14]: inactive
- Potency [15]: inactive
- Potency [17]: inactive
- outcome [18]: inactive
- outcome [19]: inactive
- Potency [20]: inactive

Compound: O=C(O)CCC(=O)C(=O)O
- outcome [1]: inactive
- Potency [2]: inactive
- outcome [3]: inactive
- outcome [4]: inactive
- outcome [5]: inactive
- Potency [6]: inactive
- outcome [7]: inactive
- Potency [8]: inactive
- Potency [9]: inactive
- Potency [10]: inactive
- Potency [11]: inactive
- Potency [12]: inactive
- Potency [13]: inactive
- Potency [14]: inactive
- Potency [15]: inactive
- Potency [16]: inactive

Compound: CCN(CC)CCNC(=O)COc1ccc(OC)cc1
- outcome [1]: inactive
- Potency [2]: inactive
- outcome [3]: inactive
- outcome [4]: inactive
- outcome [5]: inactive
- Potency [6]: inactive
- outcome [7]: inactive
- Potency [8]: inactive
- Potency [9]: inactive
- Potency [10]: inactive
- Potency [11]: inactive
- Potency [12]: inactive
- Potency [13]: inactive
- Potency [15]: inactive
- Potency [16]: inactive

Compound: CC1CC(OC(=O)C(O)c2ccccc2)CC(C)(C)N1C (stereo unspecified)
- outcome [1]: inactive
- Potency [2]: inactive
- outcome [3]: inactive
- outcome [4]: inactive
- outcome [5]: inactive
- Potency [6]: inactive
- outcome [7]: inactive
- Potency [8]: inactive
- Potency [9]: inactive
- Potency [10]: inactive
- Potency [11]: inactive
- Potency [12]: inactive
- Potency [13]: inactive
- Potency [14]: inactive
- Potency [15]: inactive
- Potency [16]: inactive

Compound: CC(CN(C)C)C(C)(O)Cc1ccc(Cl)cc1 (stereo unspecified)
- outcome [1]: inactive
- Potency [2]: inactive
- outcome [3]: inactive
- outcome [4]: inactive
- outcome [5]: inactive
- Potency [6]: inactive
- outcome [7]: inactive
- Potency [8]: inactive
- Potency [9]: inactive
- Potency [10]: inactive
- Potency [11]: inactive
- Potency [12]: inactive
- Potency [15]: inactive
- Potency [17]: inactive
- outcome [18]: inactive
- outcome [19]: inactive
- Potency [16]: inactive
- Potency [20]: inactive

Compound: Cc1cc(C)c(N)cc1C
- outcome [1]: inactive
- Potency [2]: inactive
- outcome [3]: inactive
- outcome [4]: inactive
- outcome [5]: inactive
- Potency [6]: inactive
- outcome [7]: inactive
- Potency [8]: inactive
- Potency [9]: inactive
- Potency [10]: inactive
- Potency [11]: inactive
- Potency [12]: inactive
- Potency [13]: inactive
- Potency [14]: inactive
- Potency [15]: inactive
- Potency [16]: inactive
